Source: publication PMC4552634, “A New Set of Chemical Starting Points with Plasmodium falciparum Transmission-Blocking Potential for Antimalarial Drug Discovery” (PLoS ONE, 2015)
Out of some 13,000 compounds screened, about 3,200 (25%) showed an effect of 50% or more. The list shows a part of the results.

Tested on: P. falciparum stage V gametocytes
Design: BacTiter-Glo ATP luminescence viability of purified stage V gametocytes in 384-well plates, per cent inhibition versus DMSO
Details: 48 h, 5 µM; inhibitor

Row | SMILES | % Inhibition [%]
1 | COc1ccc2nccc([C@@H](O)CN3CCC(NCCOc4ccc(F)cc4Cl)CC3)c2c1 [TCMDC-140660] | 20.67
2 | Cc1ccc(C)c(CC(=O)N2CCC(n3c(C)nc4ccc(F)cc43)CC2)c1 [TCMDC-124790] | 89.97
3 | CCS[C@@H]1O[C@H](COC(=O)c2ccccc2)[C@H](OC(=O)c2ccccc2)[C@H](OC(=O)c2ccccc2)[C@H]1OC(=O)c1ccccc1 [TCMDC-137162] | 42.17
4 | Cc1c(-c2cccc(Br)c2)[nH]c2nc(N)nc(N)c12 [TCMDC-137836] | -91.89
5 | O=C(NCCCCN1CC=C(c2ccc3c(c2OCc2ccccc2)CCCC3)CC1)c1ccc(-c2ccc(C(F)(F)F)cc2)cc1 [TCMDC-138746] | -33.61
6 | N#Cc1c(-c2ccccc2)cn2c1[nH]c(=O)c1ccccc12 [TCMDC-124997] | 14.43
7 | CC1CCc2sc(-c3nnc(SC(C)C(=O)N4CCCC4)o3)cc2C1 (centres unmarked) [TCMDC-124867] | 8.673
8 | Cc1cc(Nc2cccc(C#N)c2)nc(Nc2ccccc2C)n1 [TCMDC-133471] | -8.734
9 | CN(C)CCNCc1ncsc1-c1ccc2c(Nc3ccc(F)cc3Cl)ccnc2c1 [TCMDC-138466] | 30.52
10 | COC(=O)c1cccc(CNCc2cccc(-c3ccc(-c4nc5ccccc5[nH]4)s3)c2)c1.O=C(O)C(F)(F)F [TCMDC-132944] | -0.1401
11 | Clc1ccccc1CN1CCC(NCc2cccc(-n3ccnc3)c2)CC1 [TCMDC-141672] | 86.45
12 | CCOC(=O)c1ccc(N2CCN(CCCNC(=O)/C(=C/C=C/c3cc4cc(Cl)c(Cl)cc4[nH]3)OC)CC2)cc1 [TCMDC-139306] | -53.61
13 | Cc1cccc2nc(-c3ccc(-c4ccc(NC(=O)Nc5ccsc5)cc4)s3)[nH]c12 [TCMDC-133209] | -24.83
14 | COc1cc(C(C)C)ccc1N1CCN(CCCCNC(=O)c2ccc(NC(=O)c3ccc(Cl)cc3)cc2)CC1 [TCMDC-138518] | -18.1
15 | CC(C)CNC(=S)N1CCCN(c2nc3ccc(Cl)cc3s2)CC1 [TCMDC-139465] | 24.85
16 | CS(=O)(=O)N1CC2(CCN(CCC(NC(=S)Nc3ccccc3)c3ccc(Cl)c(Cl)c3)CC2)c2ccccc21 (stereo not drawn) [TCMDC-141770] | 57.16

Row | SMILES | % Inhibition [%]
17 | O=C(NCCCCN1CCC(c2ccc3c(c2OCCN2CCCC2)CCCC3)CC1)c1ccc(-c2ccc(C(F)(F)F)cc2)cc1 [TCMDC-138768] | 107.4
18 | CN1CCC(Oc2cc(NC(=O)Nc3ccc(-c4ccncc4)c(Cl)c3)ccc2Cl)CC1 [TCMDC-139205] | 28.36
19 | COc1ccc(Oc2ccccc2CNCC2CCN(CC3CCCCC3)CC2)cc1 [TCMDC-141413] | 81.97
20 | CC(C)COc1ccc(Cl)cc1Cc1nc(-c2nc3ccc(CN(C)C)cc3[nH]2)co1 [TCMDC-136809] | -8.138
21 | CC1(C)N=C(NC(=O)c2ccc([N+](=O)[O-])cc2)N=C(N)N1OCc1ccc2ccccc2c1 [TCMDC-131580] | 48.26
22 | CCCCCC(C)C(C)c1cc(O)c2c(c1)OC(C)(C)C=C2c1cc[n+]([O-])cc1 (centres unmarked) [TCMDC-131349] | -5.463
23 | CC(C)CCN1CCC(Oc2ccc(NC(=O)c3ccccc3)cc2Cl)CC1 [TCMDC-133977] | 11.22
24 | Cc1cc(C)cc(OCC(O)CN(CCN2CCOCC2)C(=O)Nc2ccc(Br)cc2)c1 (centres unmarked) [TCMDC-141491] | 2.41
25 | Cc1ccccc1OCCCN1CCN(CC(c2ccc(F)cc2)N2CCN(C(C)C)CC2)CC1 (stereo not drawn) [TCMDC-135492] | -21.14
26 | Cc1cc(N[C@@H](Cc2ccccc2)C(=O)NC2CCCC2)nc(NCCc2cccs2)n1 [TCMDC-134811] | 53.29
27 | COc1ccc(CNCc2ccc(-c3ccc(-c4nc5cc(C(F)(F)F)ccc5[nH]4)cc3)cc2)cc1.O=C(O)C(F)(F)F [TCMDC-132724] | -6.92
28 | Cc1ccc(Cn2ncc(N3CCC(N)CC3)c(Cl)c2=O)cc1NC(=O)Nc1ccc(-c2ccccc2)cc1 [TCMDC-141932] | 107.1
29 | O=C(Cn1c(CCc2cccc(F)c2F)cc(=O)c2cccnc21)N(CCN1CCCC1)Cc1ccc(-c2ccc(C(F)(F)F)cc2)cc1 [TCMDC-141463] | 53.17
30 | Clc1ccc(CCNCCCCCCNCCc2ccc3c(c2)OCO3)cc1 [TCMDC-132042] | 88.67
31 | O=c1cc(NCCCCNCc2ccc(Br)c(Br)c2)[nH]c2ccccc12 [TCMDC-139308] | -72.79
32 | O=C(Nc1ccc(OC2CCN(Cc3ccc(F)cc3)C2)c(Cl)c1)c1ccoc1 (centres unmarked) [TCMDC-133755] | 23.17
